A number with no mark means an inactive call. Active and inactive are the calls of the source. Calls follow the shape of the dose curve; as a rule, active = well fitted curve in the direction sought with a large enough effect in the repeat runs; inconclusive = weak or mixed curves; inactive = flat fitted curve, though single readings scatter.
experiment: qHTS assay to test for compound auto fluorescence at 535 nm (green) in HEK293 cell free culture (AID 720682); conditions: cell-free medium, green autofluorescence 485/535 nm, hits give high values; series mostly up to 91.3 µM; activity change: at the top concentration
Outline: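 Green-label autofluorescence (485 nm excitation, 535 nm emission) measured on compound added to cell-free culture medium (DMEM, 10% FBS). Output is expressed relative to fluorescein.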
% is scaled to controls: 0 for no effect and ±100 for the full control effect.

| SMILES | activity change | outcome |
| --- | --- | --- |
| Cc1[nH]c(C)c(Cl)c(=O)c1Cl | -0.115% [at 46 µM] |  |
| Cc1cccc(C)c1OCC(=O)N[C@@H](Cc1ccccc1)[C@@H](O)C[C@H](Cc1ccccc1)NC(=O)[C@H](C(C)C)N1CCCNC1=O | 0.109% [at 46 µM] |  |
| CCCCCCCCCCCCCCOS(=O)(=O)O | -0.0427% |  |
| CCN(CC)CCOC(=O)C(c1ccccc1)C1CCCCC1 (configuration not stated) | 0.0252% [at 46 µM] |  |
| Cc1c(N)cccc1[N+](=O)[O-] | 0.0309% [at 95.7 µM] |  |
| CC(C)O.CC(C)O.CCOC(=O)/C=C(\C)O.CCOC(=O)/C=C(\C)O.[Ti] | 0.0034% |  |
| O=C(CS)Nc1ccccc1 | -0.0286% [at 46 µM] |  |
| COc1cc(Cl)c(OC)cc1N | 0.0274% |  |
| COc1cccc(N(C)C(=S)Oc2ccc3c(c2)CCCC3)n1 | -0.0159% [at 46 µM] |  |
| CC1CCC(=O)C1=O (configuration not stated) | 0.0889% [at 95.7 µM] |  |
| CC[N+](C)(CC)CCOC(=O)C(O)(c1ccccc1)C1CCCCC1 (configuration not stated) | 0.0592% [at 46 µM] |  |
| CCCCCCCC/C=C\CCCCCCCC(=O)OCC | -0.0204% |  |
| O=C(O)CC(=O)C(=O)O | 0.0053% |  |
| CCc1cc(C2=C(C(=O)O)N(c3ccccc3C(F)(F)F)S(=O)(=O)c3ccccc32)cc2c1OCO2 | -0.0071% |  |
| CCCCNc1ccc(C(=O)OCCOCCOCCOCCOCCOCCOCCOCCOCCOC)cc1 | -0.0595% [at 18.6 µM] |  |
| CCC(C)c1cc(C(C)(C)C)c(O)c(C(C)(C)C)c1 (configuration not stated) | -0.005% |  |

| SMILES | activity change | outcome |
| --- | --- | --- |
| CNCCCCOc1ccccc1Cc1ccccc1 | -0.0974% [at 46 µM] |  |
| CCOC(=O)COC(=O)c1cc(Oc2ccc(C(F)(F)F)cc2Cl)ccc1[N+](=O)[O-] | 0.0735% |  |
| Nc1ncn([C@H]2C[C@H](O)[C@@H](CO)O2)c(=O)n1 | 0.059% [at 46 µM] |  |
| NC(N)=NCCC[C@H](N)C(=O)O | 0.0471% [at 46 µM] |  |
| C=CC(=O)OCCOCCOC(=O)C=C | 0.0579% |  |
| CN(C)c1ccc(/C=C/c2ccc([N+](=O)[O-])cc2)cc1 | -0.151% [at 3.72 µM] |  |
| CCCCCCCCCCO[C@@H]1O[C@H](CO)[C@@H](O)[C@H](O)[C@H]1O | 0.0095% |  |
| CCCNCC(O)COc1ccccc1C(=O)CCc1ccccc1 (configuration not stated) | 0.121% [at 46 µM] |  |
| O=C(Nc1ccccc1)c1ccccc1O | 0.0102% |  |
| CN1CCC(=C2c3ccccc3Sc3ccccc32)CC1 | -0.202% [at 46 µM] |  |
| C=CCOc1ccccc1OCC(O)CNC(C)C (configuration not stated) | -0.0456% [at 18.6 µM] |  |
| C=CC(=O)OCCOCCOCCOCCOC(=O)C=C |  | inactive |
| O=C(O)c1nc(Cl)c(Cl)c(Cl)c1Cl | -0.0015% |  |
| CCO[C@H](Cc1ccc(OCCc2ccc(OS(C)(=O)=O)cc2)cc1)C(=O)O | -0.102% [at 46 µM] |  |
| CCCCCCCCCCCCCCCCOS(=O)(=O)O | -0.0246% [at 46 µM] |  |

experiment: qHTS assay to test for compound auto fluorescence at 590 nm (red) in HEK293 cell free culture (AID 720683); conditions: cell-free medium autofluorescence, Ex540/Em590 red; series mostly up to 91.3 µM; fluorescence, % of fluorescent control: at the top concentration
Outline: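 Red-channel autofluorescence of compounds in culture medium (DMEM, 10% FBS), no cells, measured at 540/590 nm. Rose Bengal sodium is the reference fluorophore for equivalence.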

| SMILES | Potency | fluorescence, % of fluorescent control |
| --- | --- | --- |
| CC(C)C[C@H]1C(=O)N2CCC[C@H]2[C@]2(O)O[C@](NC(=O)[C@@H]3C=C4c5cccc6[nH]c(Br)c(c56)C[C@H]4N(C)C3)(C(C)C)C(=O)N12 | inactive |  |
| Cc1[nH]c(C)c(Cl)c(=O)c1Cl |  | 0.0523% [at 46 µM] |
| CC(C)Nc1ccc(NC(C)C)c2c1C(=O)c1ccccc1C2=O |  | 0.171% [at 46 µM] |
| Cc1cccc(Nc2ccccc2)c1 |  | -0.174% |
| COc1cc(Cl)ccc1Oc1ccc(Cl)cc1Cl |  | 0.116% |
| Cc1cccc(C)c1OCC(=O)N[C@@H](Cc1ccccc1)[C@@H](O)C[C@H](Cc1ccccc1)NC(=O)[C@H](C(C)C)N1CCCNC1=O |  | -0.656% [at 46 µM] |
| CCN(CC)CCOC(=O)C(c1ccccc1)C1CCCCC1 (configuration not stated) |  | -0.005% [at 46 µM] |
| Cc1c(N)cccc1[N+](=O)[O-] |  | -0.122% [at 95.7 µM] |
| C#Cc1cccc(Nc2ncnc3cc(OCCOC)c(OCCOC)cc23)c1 |  | 0.0113% [at 46 µM] |
| O=C(O)C1(C(=O)Nc2ccc(Cl)cc2Cl)CC1 |  | -0.0035% |
| COc1cc(Cl)c(OC)cc1N |  | 0.12% |
| CC1CCC(=O)C1=O (configuration not stated) |  | -0.229% [at 95.7 µM] |
| CCCCCCCC/C=C\CCCCCCCC(=O)OCC |  | 0.116% |
| O=C(O)CC(=O)C(=O)O |  | 0.355% |
| CCc1cc(C2=C(C(=O)O)N(c3ccccc3C(F)(F)F)S(=O)(=O)c3ccccc32)cc2c1OCO2 |  | -0.0554% |
| CCC(C)c1cc(C(C)(C)C)c(O)c(C(C)(C)C)c1 (configuration not stated) |  | -0.071% |
| CNCCCCOc1ccccc1Cc1ccccc1 |  | 0.615% [at 46 µM] |
| CCOC(=O)COC(=O)c1cc(Oc2ccc(C(F)(F)F)cc2Cl)ccc1[N+](=O)[O-] |  | 0.0501% |
| Nc1ncn([C@H]2C[C@H](O)[C@@H](CO)O2)c(=O)n1 |  | -0.104% [at 46 µM] |
| NC(N)=NCCC[C@H](N)C(=O)O |  | -0.553% [at 46 µM] |
| C=CC(=O)OCCOCCOC(=O)C=C |  | -0.119% |
| CN(C)c1ccc(/C=C/c2ccc([N+](=O)[O-])cc2)cc1 |  | -0.187% [at 3.72 µM] |
| CCCCCCCCCCO[C@@H]1O[C@H](CO)[C@@H](O)[C@H](O)[C@H]1O |  | -0.0834% |
| O=C(Nc1ccccc1)c1ccccc1O |  | -0.348% |
| CN1CCC(=C2c3ccccc3Sc3ccccc32)CC1 |  | 0.459% [at 46 µM] |
| C=CCOc1ccccc1OCC(O)CNC(C)C (configuration not stated) |  | 0.179% [at 18.6 µM] |
| C=CC(=O)OCCOCCOCCOCCOC(=O)C=C | inactive |  |
| O=C(O)c1nc(Cl)c(Cl)c(Cl)c1Cl |  | -0.34% |

experiment: qHTS assay to test for compound auto fluorescence at 590 nm (red) in HepG2 cell free culture (AID 720684); conditions: cell-free medium autofluorescence, red 540/590 nm; series mostly up to 91.3 µM; fluorescence, % of Rose Bengal: at the top concentration
Outline: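 Steps: dispense MEM/10% FBS medium, no cells; pin compound or DMSO vehicle; read red channel, Ex/Em 540/590 nm. Output given as Rose Bengal sodium equivalents.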

| SMILES | Potency | fluorescence, % of Rose Bengal |
| --- | --- | --- |
| CC(C)C[C@H]1C(=O)N2CCC[C@H]2[C@]2(O)O[C@](NC(=O)[C@@H]3C=C4c5cccc6[nH]c(Br)c(c56)C[C@H]4N(C)C3)(C(C)C)C(=O)N12 | inactive |  |
| Cc1[nH]c(C)c(Cl)c(=O)c1Cl |  | 0.0778% [at 46 µM] |
| Cc1cccc(Nc2ccccc2)c1 |  | -0.126% |
| O=C1CCCCCCCCCCCC(=O)OCCO1 |  | 0.0679% |
| CCCCCCCCCCCCCCOS(=O)(=O)O |  | 0.0786% |
| CCN(CC)CCOC(=O)C(c1ccccc1)C1CCCCC1 (configuration not stated) |  | 0.0237% [at 46 µM] |
| Cc1c(N)cccc1[N+](=O)[O-] |  | -0.181% [at 95.7 µM] |
| CC(C)O.CC(C)O.CCOC(=O)/C=C(\C)O.CCOC(=O)/C=C(\C)O.[Ti] |  | -0.339% |
| C#Cc1cccc(Nc2ncnc3cc(OCCOC)c(OCCOC)cc23)c1 |  | 0.0582% [at 46 µM] |
| O=C(CS)Nc1ccccc1 |  | -0.355% [at 46 µM] |
| COc1cc(Cl)c(OC)cc1N |  | -0.0215% |
| COc1cccc(N(C)C(=S)Oc2ccc3c(c2)CCCC3)n1 |  | 0.265% [at 46 µM] |
| CC1CCC(=O)C1=O (configuration not stated) |  | 0.0487% [at 95.7 µM] |
| CC[N+](C)(CC)CCOC(=O)C(O)(c1ccccc1)C1CCCCC1 (configuration not stated) |  | 0.0433% [at 46 µM] |
| CCCCCCCC/C=C\CCCCCCCC(=O)OCC |  | 0.107% |
| O=C(O)CC(=O)C(=O)O |  | -0.0444% |
| CCc1cc(C2=C(C(=O)O)N(c3ccccc3C(F)(F)F)S(=O)(=O)c3ccccc32)cc2c1OCO2 |  | 0.0217% |

| SMILES | Potency | fluorescence, % of Rose Bengal |
| --- | --- | --- |
| CCCCNc1ccc(C(=O)OCCOCCOCCOCCOCCOCCOCCOCCOCCOC)cc1 |  | -0.448% [at 18.6 µM] |
| CCC(C)c1cc(C(C)(C)C)c(O)c(C(C)(C)C)c1 (configuration not stated) |  | -0.213% |
| CNCCCCOc1ccccc1Cc1ccccc1 |  | -0.275% [at 46 µM] |
| CCOC(=O)COC(=O)c1cc(Oc2ccc(C(F)(F)F)cc2Cl)ccc1[N+](=O)[O-] |  | -0.45% |
| Nc1ncn([C@H]2C[C@H](O)[C@@H](CO)O2)c(=O)n1 |  | -0.251% [at 46 µM] |
| NC(N)=NCCC[C@H](N)C(=O)O |  | -0.139% [at 46 µM] |
| C=CC(=O)OCCOCCOC(=O)C=C |  | -0.201% |
| CN(C)c1ccc(/C=C/c2ccc([N+](=O)[O-])cc2)cc1 |  | -0.037% [at 3.72 µM] |
| CCCCCCCCCCO[C@@H]1O[C@H](CO)[C@@H](O)[C@H](O)[C@H]1O |  | -0.0481% |
| CCCNCC(O)COc1ccccc1C(=O)CCc1ccccc1 (configuration not stated) |  | -0.0221% [at 46 µM] |
| O=C(Nc1ccccc1)c1ccccc1O |  | -0.28% |
| CN1CCC(=C2c3ccccc3Sc3ccccc32)CC1 |  | -0.118% [at 46 µM] |
| C=CCOc1ccccc1OCC(O)CNC(C)C (configuration not stated) |  | 0.264% [at 18.6 µM] |
| C=CC(=O)OCCOCCOCCOCCOC(=O)C=C | inactive |  |
| O=C(O)c1nc(Cl)c(Cl)c(Cl)c1Cl |  | 0.0349% |
| CCCCCCCCCCCCCCCCOS(=O)(=O)O |  | -0.15% [at 46 µM] |
